The record followed here is the supplement of paper PMC4962491.

± gives the standard deviation of the averaged measurements.
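Further: compound exposure in DMEM (4 mM L-glutamine, 5 mM glucose), antimycin A injected at 2 µM after the basal reading and its residual OCR subtracted from basal.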

For the first assay, the system named is FaDu. As to the kind of experiment: mitochondrial oxygen consumption rate normalised to cell number, Z score vs plate DMSO wells; higher = higher oxygen consumption (negative = OCR reduction). The note with it: 2 µM; treatment time 24 h; assay medium: 5 mM glucose, 5 mM pyruvate, 4 mM glutamine. The method, then:
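Secondary screen: FaDu cells were incubated 24 h with the top 130 primary hits at 0.08, 0.4, 2 or 10 uM. Mitochondrial-specific OCR (basal minus antimycin A) was measured on a Seahorse XF96 in medium with 5 mM glucose, 5 mM pyruvate and 4 mM glutamine and normalised to Hoechst cell number. OCR score = (OCR - mean of plate DMSO wells) / SD of plate DMSO wells. Three repeats.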
Consider `CCCCCCCCCCCCCCCC[N+](C)(C)CCN(Cc1ccc(OC)cc1)c1ncccn1`, for which the “mitochondrial oxygen consumption rate normalised” value came out at 0.248 ± 1.4.
In the case of `CN(C)c1ccc(C(=C2C=CC(=[N+](C)C)C=C2)c2ccc(N(C)C)cc2)cc1`, the “mitochondrial oxygen consumption rate normalised” value is -13.3 ± 0.17.
The same measure, in the same setting: the value for `CCN(CC)CCCC(C)Nc1c2ccc(Cl)cc2nc2ccc(OC)cc12` (stereo unspecified) was -2.47 ± 1.1.
Same read-out and setting: the value for `N=C(N)c1ccc(OCCCCCOc2ccc(C(=N)N)cc2)cc1` was -2.03 ± 2.2.
The same measure, in the same setting: as for `C[n+]1cc2c3c(ccc2c2ccc4cc5c(cc4c21)OCO5)OCO3`, the figure is -0.66 ± 2.1; as for `CCCCCCCCCCCCC[N+](C)(C)Cc1ccccc1`, -11.5 ± 0.21; as for `Cc1ccc2c(Br)cc(Br)c(OC(=O)c3ccccc3)c2n1`, -3.89 ± 1.2.
Turning to `CCOc1ccc2nc3cc(N)ccc3c(N)c2c1`, the “mitochondrial oxygen consumption rate normalised” value was -3.32 ± 0.28.
Consider `O=[N+]([O-])c1ccc(O)c2ncccc12`, for which the “mitochondrial oxygen consumption rate normalised” value is -0.415 ± 1.2.
Regarding `N[C@@H](Cc1ccc(O)c(O)c1)C(=O)O`, the “mitochondrial oxygen consumption rate normalised” value came to 1.31 ± 0.9.
On the same count and under the same terms, the value for `Cc1c2oc3c(C)ccc(C(=O)N[C@@H]4C(=O)N[C@H](C(C)C)C(=O)N5CCC[C@H]5C(=O)N(C)CC(=O)N(C)[C@@H](C(C)C)C(=O)O[C@@H]4C)c3nc-2c(C(=O)N[C@@H]2C(=O)N[C@H](C(C)C)C(=O)N3CCC[C@H]3C(=O)N(C)CC(=O)N(C)[C@@H](C(C)C)C(=O)O[C@@H]2C)c(N)c1=O` was -9.57 ± 0.5; that for `CCCCCCCCCc1ccc(OCCOCCOCCOCCOCCOCCOCCOCCOCCO)cc1` was -3.38 ± 0.78.
On the same count and under the same terms, as for `CCc1cc(Cl)c(OC)c(C(=O)NC[C@@H]2CCCN2CC)c1O`, the figure is 0.712 ± 2.1; as for `C[n+]1c2cc(N)ccc2cc2ccc(N)cc21`, -5.7 ± 0.82.
Same read-out and setting: as for `COc1cc([C@@H]2c3cc4c(cc3[C@@H](O[C@@H]3O[C@@H]5CO[C@@H](c6cccs6)O[C@H]5[C@H](O)[C@H]3O)[C@H]3COC(=O)[C@H]23)OCO4)cc(OC)c1O`, the figure is -7.82 ± 1.4; as for `NS(=O)(=O)c1cc2c(cc1Cl)N=CNS2(=O)=O`, 0.0559 ± 1.2; as for `C#C[C@]1(O)CC[C@H]2[C@@H]3CCC4=CC(=O)CC[C@@H]4[C@H]3CC[C@@]21CC`, 1.15 ± 0.96.
Consider `Nc1nc2[nH]cnc2c(=S)[nH]1`, for which the “mitochondrial oxygen consumption rate normalised” value is -5.57 ± 0.33.
Still for that read-out and setting: as for `COc1cccc2c1C(=O)c1c(O)c3c(c(O)c1C2=O)C[C@@](O)(C(=O)CO)C[C@@H]3O[C@H]1C[C@H](N)[C@@H](O)[C@H](C)O1`, the figure is 1.18 ± 1.4; as for `CC(COc1ccccc1)NC(C)C(O)c1ccc(O)cc1` (stereo unspecified), 0.21 ± 1.1.
With `CCCCCCCCCCCCCCCC[N+](C)(C)C`, the “mitochondrial oxygen consumption rate normalised” value is -10.1 ± 0.48.
Turning to `O=C(O)c1cc(/N=N/c2ccc(O)c(C(=O)O)c2)ccc1O`, the “mitochondrial oxygen consumption rate normalised” value is -0.373 ± 1.2.
On the same count and under the same terms, the value for `CC[C@@]1(O)C(=O)OCc2c1cc1n(c2=O)Cc2cc3c(CN(C)C)c(O)ccc3nc2-1` was -1.46 ± 1.6; that for `COc1ccc(C[C@H](N)C(=O)N[C@H]2[C@@H](O)[C@H](n3cnc4c(N(C)C)ncnc43)O[C@@H]2CO)cc1` was -3.4 ± 2.1.
In the case of `CC(C(O)c1ccc(O)cc1)N1CCC(Cc2ccccc2)CC1` (stereo unspecified), the “mitochondrial oxygen consumption rate normalised” value is -0.938 ± 1.3.
Take `O=c1cc[nH]c(=S)[nH]1`: the “mitochondrial oxygen consumption rate normalised” value is -0.279 ± 2.5.
The same measure, in the same setting: as for `CCCCCC(=O)O[C@]1(C(C)=O)CC[C@H]2[C@@H]3CCC4=CC(=O)CC[C@]4(C)[C@H]3CC[C@@]21C`, the figure is 0.00301 ± 1.9.

Still in this assay, the particulars now being: 10 µM; treatment time 24 h; assay medium: 5 mM glucose, 5 mM pyruvate, 4 mM glutamine.
Consider `CCCCCCCCCCCCCCCC[N+](C)(C)CCN(Cc1ccc(OC)cc1)c1ncccn1`, for which the “mitochondrial oxygen consumption rate normalised” value is -5.99 ± 0.8.
On the same count and under the same terms, as for `N=C(N)c1ccc(OCCCCCOc2ccc(C(=N)N)cc2)cc1`, the figure is -6.65 ± 1.6.
With `C[n+]1cc2c3c(ccc2c2ccc4cc5c(cc4c21)OCO5)OCO3`, the “mitochondrial oxygen consumption rate normalised” value was -3.47 ± 3.3.
Still for that read-out and setting: as for `Cc1ccc2c(Br)cc(Br)c(OC(=O)c3ccccc3)c2n1`, the figure is -4.73 ± 1.5; as for `CCOc1ccc2nc3cc(N)ccc3c(N)c2c1`, -6.87 ± 0.83.
The same measure, in the same setting: as for `O=[N+]([O-])c1ccc(O)c2ncccc12`, the figure is -3.63 ± 2.5; as for `N[C@@H](Cc1ccc(O)c(O)c1)C(=O)O`, 0.522 ± 2; as for `CCCCCCCCCc1ccc(OCCOCCOCCOCCOCCOCCOCCOCCOCCO)cc1`, -7.69 ± 0.55.
Take `CCc1cc(Cl)c(OC)c(C(=O)NC[C@@H]2CCCN2CC)c1O`: the “mitochondrial oxygen consumption rate normalised” value turned out to be 0.556 ± 2.2.
The same measure, in the same setting: as for `C[n+]1c2cc(N)ccc2cc2ccc(N)cc21`, the figure is -12.3 ± 0.21; as for `NS(=O)(=O)c1cc2c(cc1Cl)N=CNS2(=O)=O`, 0.507 ± 1.1.
`C#C[C@]1(O)CC[C@H]2[C@@H]3CCC4=CC(=O)CC[C@@H]4[C@H]3CC[C@@]21CC`: the “mitochondrial oxygen consumption rate normalised” value is 1.62 ± 1.1.
Still for that read-out and setting: the value for `Nc1nc2[nH]cnc2c(=S)[nH]1` was -5.01 ± 1.4.
On the same count and under the same terms, the value for `COc1cccc2c1C(=O)c1c(O)c3c(c(O)c1C2=O)C[C@@](O)(C(=O)CO)C[C@@H]3O[C@H]1C[C@H](N)[C@@H](O)[C@H](C)O1` was 1.58 ± 2.4; that for `CC(COc1ccccc1)NC(C)C(O)c1ccc(O)cc1` (stereo unspecified) was 0.099 ± 1; that for `O=C(O)c1cc(/N=N/c2ccc(O)c(C(=O)O)c2)ccc1O` was -0.951 ± 2.1.
Still for that read-out and setting: as for `CC(C(O)c1ccc(O)cc1)N1CCC(Cc2ccccc2)CC1` (stereo unspecified), the figure is 0.802 ± 0.91; as for `O=c1cc[nH]c(=S)[nH]1`, 0.14 ± 2.1; as for `CCCCCC(=O)O[C@]1(C(C)=O)CC[C@H]2[C@@H]3CCC4=CC(=O)CC[C@]4(C)[C@H]3CC[C@@]21C`, -3.48 ± 1.8.
